Measured values as given in PubChem BioAssay AID1159580 (chemical genetic matrix, 2015).
Values joined by “and” are separate entries in the source; they are usually repeats but may differ in a detail not shown here. Equal values may be shown once. The whole screen tested about 5,500 compounds, of which about 2,000 (36%) were called active. Roughly 18% stayed inconclusive and do not appear here. Cut-off read from the data, not from the text of the source: active = normalized growth mostly below about 0.91 (no sharp cut-off); inconclusive = no clear call, values can overlap the other calls; inactive = mostly above about 0.92. This is one part of the list.

Assay: chemical genetic growth profiling, strain panel (AID 1159580);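 note: tested at 20 µM; growth read once vehicle control cultures reached saturation at 30 °C; 1 = growth at the plate median or of vehicle wells; lower values mean less growth of the strain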
Conditions: S. cerevisiae deletion strains, growth OD

Measured: normalized growth

COc1c2occc2c(OC)c2c(=O)cc(C)oc12
active: locus YDR392W, strain spt3, stronger effect = lower value 0.734 | locus YNL071W, strain lat1, stronger effect = lower value 0.912
inactive: locus YAL021C, strain ccr4, stronger effect = lower value 0.992 | locus YAL026C, strain drs2, stronger effect = lower value 0.985 | locus YAL030W, strain snc1, stronger effect = lower value 0.992 | locus YBL061C, strain skt5, stronger effect = lower value 0.992 | locus YBR009C, strain hhf1, stronger effect = lower value 0.963 | locus YBR021W, strain FUR4, stronger effect = lower value 0.958 | locus YBR023C, strain chs3, stronger effect = lower value 0.97 | locus YBR171W, strain sec66, stronger effect = lower value 0.987 | locus YBR229C, strain ROT2, stronger effect = lower value 1.01 | locus YBR231C, strain swc5, stronger effect = lower value 0.944 | locus YBR279W, strain paf1, stronger effect = lower value 0.978 | locus YCL011C, strain gbp2, stronger effect = lower value 0.967 | locus YCL016C, strain dcc1, stronger effect = lower value 0.986 | locus YCL029C, strain bik1, stronger effect = lower value 0.998 | locus YCL061C, strain MRC1, stronger effect = lower value 0.995 | locus YCL069W, strain vba3, stronger effect = lower value 0.977 | locus YCR088W, strain abp1, stronger effect = lower value 0.991 | locus YDL005C, strain med2, stronger effect = lower value 0.989 | locus YDL035C, strain GPR1, stronger effect = lower value 1.05 | locus YDL040C, strain nat1, stronger effect = lower value 0.992 | locus YDL074C, strain BRE1, stronger effect = lower value 1.06 | locus YDL101C, strain DUN1, stronger effect = lower value 1.02 | locus YDL134C, strain PPH21, stronger effect = lower value 1.05 | locus YDL185W, strain tfp1, stronger effect = lower value 1.01 | locus YDL192W, strain arf1, stronger effect = lower value 1.01 | locus YDR001C, strain nth1, stronger effect = lower value 0.991 | locus YDR069C, strain doa4, stronger effect = lower value 0.985 | locus YDR101C, strain arx1, stronger effect = lower value 0.988 | locus YDR137W, strain rgp1, stronger effect = lower value 1.01 | locus YDR159W, strain sac3, stronger effect = lower value 0.97 | locus YDR162C, strain NBP2, stronger effect = lower value 1.02 | locus YDR195W, strain ref2 1.14 | locus YDR297W, strain sur2, stronger effect = lower value 0.979 | locus YDR318W, strain mcm21, stronger effect = lower value 1.01 | locus YDR334W, strain swr1, stronger effect = lower value 0.994 | locus YDR335W, strain msn5, stronger effect = lower value 0.987 | locus YDR388W, stronger effect = lower value 1 | locus YDR502C, strain sam2, stronger effect = lower value 1.01 | locus YEL003W, strain gim4, stronger effect = lower value 0.938 | locus YEL037C, strain rad23, stronger effect = lower value 0.99 | locus YEL061C, strain CIN8 (second series), stronger effect = lower value 0.981 | locus YER015W, strain faa2, stronger effect = lower value 0.977 | locus YER016W, strain bim1, stronger effect = lower value 0.994 | locus YER110C, stronger effect = lower value 1 | locus YER111C, strain swi4, stronger effect = lower value 1 | locus YER155C, strain BEM2 (second series), stronger effect = lower value 0.881 | locus YER155C, strain BEM2, stronger effect = lower value 1 | locus YER167W, strain BCK2, stronger effect = lower value 1.01 | locus YFR010W, strain ubp6, stronger effect = lower value 0.986 | locus YGL078C, strain dbp3, stronger effect = lower value 1.01 | locus YGL086W, strain mad1, stronger effect = lower value 1 | locus YGL167C, strain pmr1, stronger effect = lower value 0.997 | locus YGL173C, strain kem1, stronger effect = lower value 0.977 | locus YGL227W, strain vid30, stronger effect = lower value 0.99 | locus YGL240W, strain doc1, stronger effect = lower value 0.955 | locus YGL248W, strain PDE1, stronger effect = lower value 1.04 | locus YGL253W, strain hxk2, stronger effect = lower value 0.958 | locus YGR135W, strain pre9, stronger effect = lower value 1 | locus YGR252W, strain gcn5, stronger effect = lower value 0.965 | locus YHR013C, strain ard1, stronger effect = lower value 0.975 | locus YHR027C, strain rpn1, stronger effect = lower value 0.987 | locus YHR030C, strain SLT2, stronger effect = lower value 1.02 and 0.987 | locus YHR079C, strain IRE1 (second series), stronger effect = lower value 1 | locus YHR079C, strain IRE1, stronger effect = lower value 0.996 | locus YHR094C, strain hxt1, stronger effect = lower value 1.01 | locus YHR129C, strain ARP1, stronger effect = lower value 1.01 | locus YHR142W, strain chs7, stronger effect = lower value 0.949 | locus YHR200W, strain rpn10, stronger effect = lower value 1.04 | locus YIL066C, strain RNR3, stronger effect = lower value 1.02 | locus YIL073C, strain SPO22, stronger effect = lower value 1.13 | locus YIL125W, strain kgd1, stronger effect = lower value 1.02 | locus YIR030C, strain dcg1, stronger effect = lower value 1.01 | locus YJL092W, strain hpr5, stronger effect = lower value 0.996 | locus YJL095W, strain BCK1 (second series), stronger effect = lower value 0.993 | locus YJL095W, strain BCK1, stronger effect = lower value 1.03 and 1 | locus YJL115W, strain asf1, stronger effect = lower value 0.996 | locus YJL129C, strain trk1, stronger effect = lower value 1.01 | locus YJL134W, strain LCB3, stronger effect = lower value 1.01 | locus YJL154C, strain vps35, stronger effect = lower value 0.995 | locus YJL164C, strain tpk1, stronger effect = lower value 0.965 | locus YJL166W, strain qcr8, stronger effect = lower value 0.945 | locus YJL168C, strain set2, stronger effect = lower value 1.01 | locus YJL187C, strain SWE1 (second series), stronger effect = lower value 1.02 | locus YJL187C, strain SWE1, stronger effect = lower value 0.99 | locus YJR043C, strain POL32, stronger effect = lower value 1.03 | locus YJR066W, strain TOR1, stronger effect = lower value 0.931 | locus YJR075W, strain HOC1, stronger effect = lower value 1.03 | locus YKL009W, strain mrt4, stronger effect = lower value 0.991 | locus YKL068W, stronger effect = lower value 1.01 | locus YKL085W, strain MDH1 (second series), stronger effect = lower value 1.01 | locus YKL085W, strain MDH1, stronger effect = lower value 1.01 | locus YKL160W, strain elf1, stronger effect = lower value 0.963 | locus YKR001C, strain vps1, stronger effect = lower value 1.02 | locus YKR026C, strain gcn3, stronger effect = lower value 0.995 | locus YKR091W, strain srl3, stronger effect = lower value 0.998 | locus YLL001W, strain dnm1, stronger effect = lower value 0.949 | locus YLL026W, stronger effect = lower value 0.999 | locus YLL041C, strain sdh2, stronger effect = lower value 0.998 | locus YLR027C, strain aat2, stronger effect = lower value 0.99 | locus YLR039C, strain RIC1, stronger effect = lower value 1.18 | locus YLR058C, strain SHM2, stronger effect = lower value 1.01 | locus YLR102C, strain apc9, stronger effect = lower value 1.01 | locus YLR113W, strain HOG1, stronger effect = lower value 1.07 | locus YLR221C, strain rsa3, stronger effect = lower value 0.963 | locus YLR258W, strain gsy2, stronger effect = lower value 0.943 | locus YLR262C, strain YPT6 (second series), stronger effect = lower value 0.985 | locus YLR268W, strain sec22, stronger effect = lower value 0.999 | locus YLR320W, strain mms22, stronger effect = lower value 0.941 | locus YLR342W, strain FKS1, stronger effect = lower value 0.994 | locus YLR357W, strain rsc2, stronger effect = lower value 1.01 | locus YLR370C, strain arc18, stronger effect = lower value 0.996 | locus YLR371W, strain rom2, stronger effect = lower value 1.02 | locus YLR384C, strain iki3, stronger effect = lower value 0.986 | locus YLR418C, strain cdc73, stronger effect = lower value 1.04 | locus YML016C, strain PPZ1, stronger effect = lower value 1.01 | locus YML032C, strain rad52, stronger effect = lower value 1 | locus YML120C, strain ndi1, stronger effect = lower value 0.972 | locus YML124C, strain tub3, stronger effect = lower value 0.999 | locus YMR058W, strain fet3, stronger effect = lower value 0.975 | locus YMR078C, strain ctf18, stronger effect = lower value 1.02 | locus YMR125W, strain sto1, stronger effect = lower value 1.04 | locus YMR129W, stronger effect = lower value 1 | locus YMR205C, strain PFK2, stronger effect = lower value 0.985 | locus YMR223W, strain ubp8, stronger effect = lower value 0.992 | locus YMR231W, strain pep5, stronger effect = lower value 0.999 | locus YMR307W, strain GAS1, stronger effect = lower value 1.17 | locus YNL067W, strain RPL9B, stronger effect = lower value 0.986 | locus YNL128W, strain TEP1, stronger effect = lower value 1.02 | locus YNL153C, strain GIM3, stronger effect = lower value 1 | locus YNL183C, strain NPR1, stronger effect = lower value 0.949 | locus YNL209W, strain ssb2, stronger effect = lower value 0.977 | locus YNL233W, strain BNI4, stronger effect = lower value 1.03 | locus YNL248C, strain rpa49, stronger effect = lower value 0.989 | locus YNL250W, strain rad50, stronger effect = lower value 1.05 | locus YNL271C, strain bni1, stronger effect = lower value 1.01 | locus YNL298W, strain CLA4, stronger effect = lower value 1.02 | locus YNL307C, strain MCK1, stronger effect = lower value 1 | locus YNL322C, strain KRE1 (second series), stronger effect = lower value 0.998 | locus YNR049C, strain mso1, stronger effect = lower value 1 | locus YNR052C, strain pop2, stronger effect = lower value 1.01 | locus YOL012C, strain htz1 1.05 | locus YOL147C, strain pex11, stronger effect = lower value 1.01 | locus YOR001W, strain rrp6, stronger effect = lower value 0.946 | locus YOR061W, strain CKA2, stronger effect = lower value 1.02 | locus YOR069W, strain VPS5, stronger effect = lower value 1 | locus YOR070C, strain gyp1, stronger effect = lower value 0.988 | locus YOR080W, strain dia2, stronger effect = lower value 0.987 | locus YOR083W, strain WHI5, stronger effect = lower value 0.942 | locus YOR106W, strain vam3, stronger effect = lower value 0.966 | locus YOR136W, strain idh2, stronger effect = lower value 1.02 | locus YOR144C, strain elg1, stronger effect = lower value 1.01 | locus YOR184W, strain ser1, stronger effect = lower value 1.02 | locus YOR231W, strain MKK1, stronger effect = lower value 0.997 | locus YOR265W, strain rbl2, stronger effect = lower value 0.989 | locus YOR270C, strain vph1, stronger effect = lower value 0.839 | locus YOR290C, strain snf2, stronger effect = lower value 0.958 | locus YOR316C, strain cot1, stronger effect = lower value 1.03 | locus YPL051W, strain arl3, stronger effect = lower value 0.972 | locus YPL078C, strain atp4, stronger effect = lower value 0.951 | locus YPL106C, strain sse1, stronger effect = lower value 0.961 | locus YPL240C, strain hsp82, stronger effect = lower value 0.989 | locus YPL241C, strain CIN2, stronger effect = lower value 1.01 | locus YPL256C, strain CLN2, stronger effect = lower value 1.03 | locus YPR119W, strain clb2, stronger effect = lower value 1.01 | locus YPR141C, strain kar3, stronger effect = lower value 1.01 | locus YPR163C, strain tif3, stronger effect = lower value 0.992 | locus YPR167C, strain met16, stronger effect = lower value 1.02 | strain wtn01, stronger effect = lower value 0.999
